From PubChem BioAssay AID1159580 (chemical genetic matrix, 2015)
Hit rate of the full screen: of about 5,500 compounds, about 2,000 (36%) were called active. Inconclusive results (about 18%) are left out. Cut-off read from the data, not from the text of the source: active = normalized growth mostly below about 0.91 (no sharp cut-off); inconclusive = no clear call, values can overlap the other calls; inactive = mostly above about 0.92. This is one part of the list.

Test: chemical genetic growth profiling, strain panel (AID 1159580);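 note: tested at 20 µM; growth read once vehicle control cultures reached saturation at 30 °C; 1 = growth at the plate median or of vehicle wells; lower values mean less growth of the strain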
Conditions: growth OD
[1] = S. cerevisiae deletion strains, locus YAL013W, strain DEP1, hits give low values
[2] = S. cerevisiae deletion strains, locus YBR229C, strain ROT2, hits give low values
[3] = S. cerevisiae deletion strains, locus YCL061C, strain MRC1, hits give low values
[4] = S. cerevisiae deletion strains, locus YDL101C, strain DUN1, hits give low values
[5] = S. cerevisiae deletion strains, locus YDR150W, strain NUM1, hits give low values
[6] = S. cerevisiae deletion strains, locus YEL061C, strain CIN8, hits give low values
[7] = S. cerevisiae deletion strains, locus YGR078C, strain PAC10, hits give low values
[8] = S. cerevisiae deletion strains, locus YHR030C, strain SLT2, hits give low values
[9] = S. cerevisiae deletion strains, locus YHR087W, strain rtc3, hits give low values
[10] = S. cerevisiae deletion strains, locus YJL187C, strain SWE1, hits give low values
[11] = S. cerevisiae deletion strains, locus YJR043C, strain POL32, hits give low values
[12] = S. cerevisiae deletion strains, locus YJR075W, strain HOC1, hits give low values
[13] = S. cerevisiae deletion strains, locus YLR039C, strain RIC1, hits give low values
[14] = S. cerevisiae deletion strains, locus YLR058C, strain SHM2 (second series), hits give low values
[15] = S. cerevisiae deletion strains, locus YLR085C, strain ARP6, hits give low values
[16] = S. cerevisiae deletion strains, locus YLR262C, strain YPT6, hits give low values
[17] = S. cerevisiae deletion strains, locus YML094W, strain GIM5, hits give low values
[18] = S. cerevisiae deletion strains, locus YMR219W, strain ESC1, hits give low values
[19] = S. cerevisiae deletion strains, locus YMR263W, strain SAP30, hits give low values
[20] = S. cerevisiae deletion strains, locus YMR307W, strain GAS1, hits give low values
[21] = S. cerevisiae deletion strains, locus YNL153C, strain GIM3, hits give low values
[22] = S. cerevisiae deletion strains, locus YNL298W, strain CLA4 (second series), hits give low values
[23] = S. cerevisiae deletion strains, locus YNL322C, strain KRE1, hits give low values
[24] = S. cerevisiae deletion strains, locus YNR030W, strain Alg12, hits give low values
[25] = S. cerevisiae deletion strains, locus YOL006C, strain TOP1, hits give low values
[26] = S. cerevisiae deletion strains, locus YPL055C, strain LGE1, hits give low values
[27] = S. cerevisiae deletion strains, locus YPL241C, strain CIN2, hits give low values
[28] = S. cerevisiae deletion strains, locus YPR135W, strain CTF4, hits give low values

Measured: normalized growth

COC(=O)C1=C(C)NC(C)=C(C(=O)OC)C1c1ccc(-c2ccsc2C(=O)OC)o1
inactive: [1] 1 | [2] 1 | [3] 0.989 | [4] 1 | [5] 0.941 | [6] 1.03 | [7] 0.994 | [8] 1.05 | [9] 0.985 | [10] 1.01 | [11] 0.994 | [12] 0.946 | [13] 1.05 | [14] 0.999 | [15] 0.992 | [16] 0.999 | [17] 1.01 | [18] 1 | [19] 1 | [20] 0.968 | [21] 0.99 | [22] 1.06 | [23] 0.991 | [24] 1.02 | [25] 1.06 | [26] 0.898 | [27] 0.862 | [28] 1

COC(=O)c1sccc1NC(=O)C1CC1
inactive: [1] 0.991 | [2] 1 | [4] 0.995 | [5] 0.942 | [6] 0.979 | [7] 0.978 | [8] 1.01 | [9] 0.99 | [10] 0.977 | [11] 1.02 | [12] 0.99 | [13] 1.01 | [14] 0.976 | [15] 0.92 | [16] 1.07 | [17] 0.962 | [18] 0.981 | [19] 0.988 | [20] 1.06 | [21] 1.01 | [22] 1 | [23] 0.979 | [24] 0.989 | [25] 0.982 | [26] 0.97 | [27] 0.97 | [28] 1.03 | S. cerevisiae strains, strain wild type, hits give low values 0.992

CCOC(=O)Nc1ccsc1C(=O)OC
inactive: [1] 0.997 | [2] 1 | [3] 0.999 | [4] 0.988 | S. cerevisiae deletion strains, locus YDL134C, strain PPH21, hits give low values 1 | [5] 0.975 | [6] 0.974 | [7] 0.986 | [8] 1 | [9] 1 | [11] 1 | [12] 0.986 | S. cerevisiae deletion strains, locus YKL190W, strain CNB1, hits give low values 1 | [13] 0.983 | [14] 1 | [15] 0.988 | [16] 0.996 | [17] 0.985 | [18] 1 | [19] 1.02 | [20] 1.07 | [21] 0.987 | [22] 1.02 | [23] 0.983 | [24] 1.01 | [26] 0.981 | [27] 1.08 | [28] 0.947

COC(=O)C1C2CC3c4[nH]c5cc(OC)ccc5c4CCN3CC2CC(OC(=O)c2cc(OC)c(OC)c(OC)c2)C1OC (stereo unspecified)
inactive: [1] 0.996 | S. cerevisiae deletion strains, locus YAL040C, strain CLN3, hits give low values 1.07 | S. cerevisiae deletion strains, locus YDR363W, strain ESC2, hits give low values 1 | S. cerevisiae deletion strains, locus YER002W, strain NOP16, hits give low values 0.99 | [12] 1 | [19] 1 | S. cerevisiae deletion strains, locus YNL128W, strain TEP1, hits give low values 0.98 | S. cerevisiae deletion strains, locus YNL175C, strain NOP13, hits give low values 1 | S. cerevisiae deletion strains, locus YNL197C, strain WHI3, hits give low values 0.989 | S. cerevisiae deletion strains, locus YNL224C, strain SQS1, hits give low values 1.04 | S. cerevisiae deletion strains, locus YOR083W, strain WHI5 (second series), hits give low values 0.934 | [26] 1.02
